For 40 compounds, growth results are on record in PubChem BioAssay (NCI).

Compounds without any hit were thinned out: in the full panel of roughly 83,000, 20% have a hit.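 Note: values are percent growth. 100 is the growth of untreated cells, values between 100 and 0 indicate rising inhibition; between -100 and 0 indicates cell death.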 Unmarked numbers belong to inactive results. Activity calls are given as the source filed them.

In this experiment the test system is SNB-75 CNS. The experiment can be described thus: NCI-60 one-dose screen, 48 h (100 = growth as untreated, 0 = no growth, -100 = all killed). The following applies: 10 µM unless noted. As to the method:
Growth inhibition of the SNB-75 human tumor cell line is measured as a screen for anti-cancer activity. Cells are grown in 96 well plates and exposed to the test compound for 48 hours. Compounds are tested at a single concentration, which is 10^-5 M for most compounds. The reported endpoint is percent growth (GI% or GIPRCNT), where numbers from 0 - 100% represent growth inhibition, and numbers from -100% - 0 represent cell death. For example, a value of 40 represents 60% growth inhibition. A value of 0 means no net growth occurred over the course of the experiment. A value of -40 indicates 40% of cells at the beginning of the experiment died by the end of the experiment. A value of -100 means all cells are dead at the end of the experiment.
NCI-60 Human Tumor Cell Lines Screen was performed using the standard one-dose NCI protocol, which is described in more detail at https://dtp.cancer.gov/discovery_development/nci-60/default.htm.
Compounds with GIPRCNT values below 10 were considered active. Activity score was based on GIPRCNT using the following formula: […]
Score is 0 for GIPRCNT values of 100 or above, 50 for GIPRCNT values of 0, and 100 for GIPRCNT values of -100.
Turning to `C=CCn1c(C)nc2cc(Nc3nc(N4CCCC4)nc4nc[nH]c34)ccc21`, the growth was -64.9% (active).
`CCc1ccc(-c2ccc(NC3CCCCCC3)nn2)cc1S(N)(=O)=O`: the growth was 97.2%.
For the compound `O=C(C(Br)C(Br)c1ccccc1)C(Br)C(Br)c1ccccc1` (stereo not given), the growth was 60%.
As for `COc1cc(C2CC(c3cccc(Nc4ccnc5cc(Cl)ccc45)c3)=NN2c2ccc(Cl)cc2)cc(OC)c1OC` (stereo not given), the growth is 62.4%.
For the compound `COc1ccc2[nH]cc(C(c3ccc(Cl)cc3)N3CCCC3)c2c1` (stereo not given), the growth is 90%.
Consider `COc1ccc(C(=O)c2c(N)nc3n2CCCC3)cc1OC`, for which the growth was 85.1%.
Consider `COc1ccc(C2C3CCc4ccccc4C3=NN2C(=O)c2cc(OC)c(OC)c(OC)c2)cc1O` (stereo not given), for which the growth was 89.4%.
As for `O=C1/C(=C\c2cccn2Cc2ccc(F)cc2)c2ccccc2N1c1c(Cl)cccc1Cl`, the growth was 68.4%.
`COc1cc(C)cc2oc3oc(=O)c(-c4csc(-c5cc6ccccc6oc5=O)n4)cc3c(=O)c12`: the growth was 113%.
On to `[O-]/[N+](=C\c1ccccc1)CC1(O)CCCCC1`, for which the growth is 81.1%.
For `CC(=O)c1nn(-c2ccccc2)/c(=N\N=C\c2coc3ccc(F)cc3c2=O)s1`, the growth is 73.4%.
For the compound `NS(=O)(=O)c1ccc(N2N=C(c3cccs3)CC2c2ccccc2O)cc1` (stereo not given), the growth was 30.5%.
Regarding `COc1cc(OC)cc(-c2n/c(=C\c3c(O)[nH]c4ccc(Cl)cc34)cc3c2=Nc2ccccc2-3)c1`, the growth was 93.7%.
`CC(CN1CCN(CCOCCO)CC1)CN1c2ccccc2Sc2ccc(Cl)cc21` (stereo not given): the growth was 69.7%.
As for `O=C(OCc1ccc2c(Cl)cc(Cl)c(O)c2n1)c1cc2ccccc2[nH]1`, the growth is -94.8% (active).
Regarding `O=C1Cc2c([nH]c3ccc([N+](=O)[O-])cc23)-c2ccccc2N1`, the growth was -7.52% (active).
For `CNC(=O)c1ccccc1Sc1ccc2c(/C=C/c3ccccn3)n[nH]c2c1`, the growth was 26.3%.
In the case of `CC(C)CC(NC(=O)C(CCCN=C(N)N)NC(=O)OCc1ccccc1)C(=O)NC(CNC(=O)/C=C/c1ccccc1)C(C)C` (stereo not given), the growth is 84.5%.
Next, `CCN(CC)c1ccc2nc3c4ccccc4c(=O)cc-3n(-c3ccccc3)c2c1`: -2.25% (active); `O=C1C(Cl)=C(N/N=c2/[nH][nH]/c(=N/NC3=C(Cl)C(=O)c4ccccc4C3=O)c3ccccc23)C(=O)c2ccccc21`: 63.6%.
Regarding `Cc1ccc(NC(=O)c2nc(S(C)(=O)=O)oc2-c2ccc(F)cc2)cc1Nc1ccc2ncn(C)c(=O)c2c1`, the growth was 105%.
Regarding `O=C(/C=C/c1ccccc1)n1c(-c2ccccc2)nc2ccccc21`, the growth was 85.6%.
As for `Cc1cc(C#Cc2ccccc2)ccc1-n1c(/C=C/c2ccc(F)cc2)nc2ccccc2c1=O`, the growth is 86.5%.
Regarding `COc1ccc2[nH]c(O)c(/C=c3/ccc4c(c3)N=C(c3ccc(F)cc3)N=4)c2c1`, the growth was -12.3% (active).
For `Clc1ccc(Nc2ncnc3c2sc2ncccc23)c(Cl)c1`, the growth is 42.3%.
`CC(=O)c1cc(C(=O)c2ccc3c(c2)Sc2ccccc2N3)c2c(C)cccn12`: the growth was 24.3%.
As to `COc1ccc(/C=C2\N=C(c3cccnc3)N(c3ccccc3)NC2=O)cc1`, the growth is 80.6%.
In the case of `CCCCCNCCCCCNc1cc(OC)cc2cccnc12`, the growth is 61.7%.
With `Cc1nc2ccc(Nc3nc(Cl)nc(N4CCOCC4)n3)cc2n1Cc1ccccc1`, the growth was 51.2%.
In the case of `c1ccc(C(Nc2ccccn2)(c2ccccc2)c2ccccc2)cc1`, the growth was 74.8%.
As for `CC(=O)OC1Oc2cc(C)c(C)cc2-c2oc(=O)c(-c3cc4ccccc4oc3=O)cc21` (stereo not given), the figure is 92.5%; as for `CC1=C(C(=O)Nc2ccc(F)cc2)C(c2ccccc2)C2=C(CC(C)(C)CC2=O)N1` (stereo not given), 65.8%; as for `CCN(C(=O)Nc1cccc2ccccc12)c1ccccc1`, 92.4%.
Regarding `CC(C)(C)NC(=O)C(OC(=O)C1CCc2cc(F)ccc2O1)c1ccccc1Cl` (stereo not given), the growth is 83.3%.
With `Cc1cc(C)c2c(n1)sc1c(Nc3ccc(OCc4ccccc4)cc3)ncnc12`, the growth was 108%.
Consider `O=c1cc(N2CCOCC2)oc2c(-c3ccc4c(c3)OCCO4)csc12`, for which the growth was -16.6% (active).
For the compound `O=C(NNC(=S)Nc1ccccc1)c1ccc(Nc2ncnc3c2cnn3-c2cccc(Br)c2)cc1`, the growth was 80%.
On to `Cc1nc2ccc(Nc3nc(N4CCOCC4)nc(N4CCN(C)CC4)n3)cc2n1Cc1ccccc1`, for which the growth was 62.4%.
Regarding `CCn1c(CN2CCN(Cc3ccccc3)CC2)nc2cc(NC(=O)c3cccs3)ccc21`, the growth was -96.6% (active).
Regarding `CNC(=O)c1cc(Oc2ccc(NC(=O)c3nc(S(C)(=O)=O)n(C)c3-c3ccc(F)cc3)cc2)ccn1`, the growth was 43%.
